About 10 (0.01%) of roughly 89,000 compounds were called active. Inconclusive results (about 10%) are left out. No stated cut-off is given here; in the data, active means activity change below about -37% (passing the limit was not always enough); inconclusive means no clear call, values can overlap the other calls; tested in A549 cells. Only a sample is shown.
Test: blocks a specific stage of Vaccinia orthopoxvirus infection, primary screen, cell-based, single point (AID 1053133)
Settings: Vaccinia-infected cells, mCherry/Venus stage reporter fluorescence, stronger effect = lower value, concentration not given here; activity change (Venus): measured here: Venus reporter, other viral stage

Compound	activity change (Venus) [%]	activity change (mCherry)
O=C(C[C@H]1C=C[C@@H](NS(=O)(=O)c2ccc(F)cc2)[C@@H](CO)O1)NC1CCC1	1.04	-4.64% (inactive)
COc1ccc2c3c(n(C)c2c1)[C@@H](CO)NCC31CCN(CC2CC2)CC1	-18.9	-27.4% (inactive)
O=C([C@@H]1[C@@H](CO)[C@@H]2Cn3c(ccc(C4=CCCC4)c3=O)[C@H]1N2C(=O)c1ccncc1)N1CCCCC1	16.9	10.1% (inactive)
C[C@@H]1CCCCO[C@H](CN(C)S(=O)(=O)c2cccs2)[C@H](C)CN([C@@H](C)CO)C(=O)c2cc(NC(=O)Nc3ccc4c(c3)OCO4)ccc2O1	8.44	9.35% (inactive)
COCC(=O)N1CC2(CN(C(=O)c3cccnc3)C2)c2c([nH]c3cc(OC)ccc23)[C@H]1CO	-0.352	2.73% (inactive)
Cc1ccccc1S(=O)(=O)N[C@@H]1CC[C@H](CCn2cc(-c3ccc(F)cc3)nn2)O[C@@H]1CO	-24.8	-28.1% (inactive)
CO[C@@H]1CC[C@@H]2CCOc3c(C#N)cccc3C(=O)N(C)C[C@H](C)C(=O)N(C)C[C@H]1O2	8.81	14.4% (inactive)
C[C@@H]1CN([C@@H](C)CO)C(=O)c2cc(NC(=O)Cc3ccccc3)ccc2O[C@@H](C)CCCCO[C@H]1CN(C)C(=O)Nc1cccc2ccccc12	18.5	21.9% (inactive)
CN(C)CCCNC(=O)C[C@H]1CC[C@H]2[C@@H](COC[C@H](O)CN2CC2CCCCC2)O1	5.87	3.25% (inactive)
C[C@@H]1CCCCO[C@@H](CN(C)Cc2ccc3c(c2)OCO3)[C@H](C)CN([C@@H](C)CO)C(=O)c2cc(NS(C)(=O)=O)ccc2O1	5.91	-0.705% (inactive)
COc1ccc2c3c(n(C)c2c1)[C@H](CO)N(CC1CCOCC1)CC31CCN(C(C)=O)CC1	11	17.4% (inactive)
CN(C)CC(=O)Nc1ccc2c(c1)[C@@H]1C[C@H](CC(=O)NCc3ccc(Cl)cc3)O[C@@H](CO)[C@@H]1O2	5.77	-4.73% (inactive)
COc1ccc2c3c([nH]c2c1)[C@@H](CO)N(C(=O)c1ccc(F)cc1)CC31CCN(C(=O)Nc2ccc(F)cc2)CC1	-2.47	1.1% (inactive)
C[C@H](CO)N1C[C@H](C)[C@H](CN(C)Cc2cccc(F)c2)Oc2ncc(C#CCN(C)C)cc2C1=O	-6.38	-10.3% (inactive)
COc1ccc(S(=O)(=O)N[C@@H]2CC[C@@H](CC(=O)NCCc3ccccc3)O[C@@H]2CO)cc1	-2.59	3.47% (inactive)
O=C(NCC[C@@H]1CC[C@@H](NS(=O)(=O)c2ccc(Cl)cc2)[C@@H](CO)O1)c1ccccc1F	-4.89	-8.02% (inactive)
COc1ccc(S(=O)(=O)Nc2ccc3c(c2)C(=O)N([C@@H](C)CO)C[C@H](C)[C@@H](CN(C)C(=O)c2ccccc2)OCCCC[C@H](C)O3)cc1	-18.1	-21.6% (inactive)
CC(C)NC(=O)N1Cc2cc(C(=O)NCC(F)(F)F)nc(-c3cccc(-c4cc5ccccc5o4)c3)c2[C@@H]1CCO	-13.3	-16.3% (inactive)
C[C@@H]1CN([C@@H](C)CO)C(=O)Cc2cc(NS(=O)(=O)c3cccs3)ccc2O[C@H]1CN(C)S(=O)(=O)c1ccc(F)cc1	4.55	-5.12% (inactive)

Compound	activity change (Venus) [%]	activity change (mCherry)
CO[C@@H]1CN(C)C(=O)c2cc(NC(=O)C3CC3)ccc2OC[C@H](C)N(C(=O)CN(C)C)C[C@H]1C	-3.17	-2.47% (inactive)
O=C(C[C@@H]1CC[C@H](NC(=O)Nc2ccc3c(c2)OCO3)[C@H](CO)O1)NCc1ccccc1	14.1	19.4% (inactive)
C=CCOC(=O)C1=C[C@@H](c2ccccc2)C[C@@H](OCc2ccc(CO)cc2)O1	-3.63	2.64% (inactive)
O=C(C1CCCC1)N1CC(=O)N2[C@@H](CO)[C@@H](c3ccc(-c4cccnc4)cc3)[C@@H]2C1	-4.04	-5.69% (inactive)
Cc1ccccc1-c1cnc2c(c1)C(=O)N([C@H](C)CO)C[C@@H](C)[C@H](CN(C)C(=O)c1cccnc1)O2	-1.16	-1.67% (inactive)
CN(C)C(=O)c1ccc(-c2ccc(C3[C@H]4CNC[C@@H]3N4C(=O)Nc3cc(F)ccc3F)cc2)cc1 (some centres undefined)	3.11	14.7% (inactive)
O=C(C1CCCCC1)N1CC2(C1)[C@H](c1ccccc1)[C@@H](CO)N2CCC(F)(F)F	-3.18	-9.06% (inactive)
CC(=O)Nc1ccc2c(c1)C(=O)N(C)[C@H]1CC[C@@H](CC(=O)NCC3CC3)O[C@H]1CO2	11.1	7.92% (inactive)
CCC(=O)N(C)C[C@@H]1Oc2ncc(/C=C/c3ccccc3)cc2C(=O)N([C@@H](C)CO)C[C@H]1C	1.22	12.1% (inactive)
O=C(O)C[C@H]1C=C[C@@H](NC(=O)Nc2cc(F)ccc2F)[C@@H](CO)O1	9.94	8.15% (inactive)
COCC(=O)N(C)C[C@H]1Oc2cc(C#C[C@@H](C)O)ccc2S(=O)(=O)N([C@@H](C)CO)C[C@@H]1C	-7.76	2.13% (inactive)
CCC(=O)N(C)C[C@@H]1Oc2cc(-c3ccc(C#N)cc3)ccc2S(=O)(=O)N([C@@H](C)CO)C[C@@H]1C	0.0371	-1.36% (inactive)
COc1ccc2c3c(n(C)c2c1)[C@@H](CO)N(S(C)(=O)=O)CC31CCN(C(=O)C2CCC2)CC1	-12.1	-2.22% (inactive)
CC(C)C#Cc1cnc2c(c1)C(=O)N([C@H](C)CO)C[C@H](C)[C@@H](CN(C)C(=O)Nc1cc(F)ccc1F)O2	-6.46	-3.74% (inactive)
COc1ccccc1NC(=O)N1C[C@@H](O)COC[C@H]2O[C@@H](CC(=O)NCc3ccccc3)CC[C@@H]21	-3.27	-5.93% (inactive)
Cc1cccc(-c2ccc([C@@H]3[C@H]4CN(C(=O)c5ccccc5)CC(=O)N4[C@H]3CO)cc2)c1	-26.3	-24.1% (inactive)
CCCN1C[C@H](C)[C@@H](OC)CN(C)C(=O)c2ccc(NC(=O)C3CCOCC3)cc2OC[C@@H]1C	5.44	13.4% (inactive)
C[C@H]1CN([C@@H](C)CO)C(=O)CCCn2nncc2CO[C@@H]1CN(C)C(=O)Nc1ccc(N2CCN(C)CC2)cc1	3.05	3.06% (inactive)
N#Cc1cccc(-c2ccc([C@H]3[C@@H](CO)N[C@@H]3CNC(=O)C3CCC3)cc2)c1	-1.58	-4.87% (inactive)

Compound	activity change (Venus) [%]	activity change (mCherry)
COc1ccc2c3c(n(C)c2c1)[C@H](CO)N(CC1CCCCC1)CC31CCN(Cc2nccs2)CC1	-17.6	-20.4% (inactive)
C/C=C/c1ccccc1[C@H]1[C@@H](C#N)N(C(=O)Cc2ccccn2)[C@@H]1CO	-12.5	-21.2% (inactive)
CCNC(=O)[C@H]1[C@H](CO)[C@H]2Cn3c(cccc3=O)[C@@H]1N2Cc1cc(F)ccc1F	15.1	12.8% (inactive)
O=C(C[C@@H]1CC[C@@H]2[C@H](COC[C@H](O)CN2C(=O)c2ccc3c(c2)OCO3)O1)NC1CCCC1	4.69	7.59% (inactive)
C[C@@H]1CCCCO[C@H](CN(C)S(=O)(=O)c2ccc(Cl)cc2)[C@H](C)CN([C@@H](C)CO)C(=O)c2cc(NS(=O)(=O)c3cn(C)cn3)ccc2O1	3.71	0.869% (inactive)
CNC(=O)C[C@@H]1CC[C@@H]2[C@H](COC[C@H](O)CN2Cc2ccc(C(F)(F)F)cc2)O1	3.54	4.2% (inactive)
Cc1noc(C)c1S(=O)(=O)N(C)C[C@@H]1OCCCC[C@@H](C)Oc2ccc(NC(=O)Nc3ccccc3)cc2C(=O)N([C@H](C)CO)C[C@@H]1C	5.28	12.8% (inactive)
CC=Cc1ccc2n(c1=O)C[C@@H]1[C@@H](CO)[C@H](C(=O)NCc3cccc(OC)c3)N[C@H]21 (mixture of isomers)	12.7	3.42% (inactive)
C/C=C/c1cnc2c(c1)C(=O)N([C@H](C)CO)C[C@H](C)[C@@H](CN(C)S(=O)(=O)c1ccccc1F)O2	-1.53	-5.68% (inactive)
COCC(=O)Nc1ccc2c(c1)C(=O)N(C)C[C@H](OC)[C@@H](C)CN(CCc1ccccc1)[C@@H](C)CO2	-0.0268	-4.99% (inactive)
O=C(C[C@@H]1C[C@@H]2c3cc(NC(=O)Nc4ccccc4F)ccc3O[C@@H]2[C@H](CO)O1)NCCc1ccccc1	7.27	9.1% (inactive)
CCCC(=O)N1CC2(C1)CN(C(=O)Nc1cccc(F)c1)[C@@H](CO)c1c2c2ccc(OC)cc2n1C	-2.53	2.16% (inactive)
COCC(=O)Nc1ccc2c(c1)C(=O)N(C)[C@@H]1CC[C@H](CC(=O)NCC3CC3)O[C@@H]1CO2	8.99	16% (inactive)
COc1ccc2c3c([nH]c2c1)[C@@H](CO)N(C(=O)Cc1ccccc1)CC31CCN(C)CC1	-13.2	-7.54% (inactive)
C[C@H](CO)N1C[C@H](C)[C@H](CN(C)C(=O)C2CCOCC2)Oc2ncc(-c3ccccc3F)cc2C1=O	6.04	8.11% (inactive)
CO[C@H]1CN(C)C(=O)c2cc(NC(=O)C3CCC3)ccc2OC[C@H](C)N(CC2CCCCC2)C[C@@H]1C	3.14	-9.01% (inactive)
COc1ccc2c3c(n(C)c2c1)[C@H](CO)N(C)CC31CCN(C(=O)Nc2cccc(F)c2)CC1	-8.96	-16.1% (inactive)
CC(C)NC(=O)N1CC(=O)N2[C@@H](CO)[C@H](c3ccc(C#CCN(C)C)cc3)[C@@H]2C1	7.94	9.18% (inactive)
O=C(C[C@H]1C[C@H]2c3cc(NC(=O)Nc4ccc(C(F)(F)F)cc4)ccc3O[C@H]2[C@@H](CO)O1)NCCc1ccccc1	9.77	6.8% (inactive)

Reference: PubChem BioAssay AID1053133 (Broad Institute, 2014)
